Compound activity from PubChem.
IL1B secr inh – inflammasome signaling inhibition, IL-1 beta readout; AID 743279; activity change, % at 57.5 µM; 360,000 compounds, 4.7% hits; THP-1 LPS/ATP IL-1B secretion, AlphaLISA, 16 h; hits give low values; in the data active = activity change below about -50%; inconclusive = mostly about -30% to -49%
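THP-1 cells pretreated 1 hr with compounds (up to 57.5 uM final), then stimulated with LPS (250 ng/mL final) plus ATP (1.25 mM final); secreted IL-1B measured by AlphaLISA after 16 hr, decreased signal indicating inhibition.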
HT1080 IDH1KD tx – HT-1080 IDH1 knockdown cell toxicity (counter line). 360,000 compounds, 2% hits. HT-1080 IDH1 knockdown viability, ATP luminescence, 48 h. Potency, µM (titrated, usually from 46.1 µM), inactives show top-dose activity, negative = toxicity, most hits filed as cytotoxic. AID 686971;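 note: potency is the fitted concentration of half-maximal effect; 0% = DMSO wells and -100% = cell-free medium wells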
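Knockdown cells (IDH1KD HT-1080) received compounds 2 h after plating at 750 cells/well and were kept 48 h at 37 °C in 5% FBS RPMI. A CellTiter-Glo luminescence read gave % activity for curve fitting.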
DT40 TDP1 no CPT – qHTS for Inhibitors of human tyrosyl-DNA phosphodiesterase 1 (TDP1): qHTS in cells in absence of CPT; Potency, µM (highest dose often 46.2 µM), inactives show at the top dose activity change, negative = growth inhibition, hits mostly inhibitors; DT40 Tdp1-/- hTDP1 cells, no CPT, ATP luminescence, 48 h; AID 686978, 2013; 420,000 compounds, 15% hits; note: potency is the fitted concentration of half-maximal effect; nearly all actives have a fitted effect of over 55% in size
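Readout: luminescence from CellTiter-Glo after 30 min in the dark at RT. Cells: DT40 Tdp1-/- with stable hTDP1, 400/well. Exposure: compounds alone, ≥48 hr, 37 °C.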
ELG1 repair inh – ELG1-dependent DNA repair inhibition | 330,000 compounds, 2.3% hits | Potency, µM (titrated, usually from 46.1 µM), for inactives: at the highest dose activity change, negative = inhibition, hits mostly inhibitors | HEK293T ELG1-luciferase reporter, luminescence, 16 h; DNA damage induced by 5-fluorouridine; note: potency is the fitted concentration of half-maximal effect; nearly all actives have a fitted effect of over 55% in size
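HEK293T cells expressing luciferase-tagged ELG1 (2,000/well) received 5-Fluorouridine plus compound or DMSO for 16 hr at 37 °C. Luciferase was read by ONE-Glo luminescence after 30 min at room temperature.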
DT40 TDP1 CPT – growth inhibition of DT40 Tdp1-/-;hTDP1 cells with camptothecin (screen for TDP1 inhibitors); 420,000 compounds, 12% hits; chicken DT40 Tdp1-/-;hTDP1 cells + 20 nM CPT, ATP luminescence, 48 h; Potency, µM (highest dose often 46.2 µM), for inactives: at the highest dose activity change, negative = growth inhibition, actives largely listed as inhibitors; note: potency is the fitted concentration of half-maximal effect; nearly all actives have a fitted effect of over 55% in size
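Chicken DT40 Tdp1-/- cells complemented with human TDP1, 400 cells/well, exposed to compounds plus 20 nM camptothecin for at least 48 h at 37 C; viability read as ATP content by CellTiter-Glo luminescence.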
HT1080NT lethal – kills 2HG-producing HT-1080-NT fibrosarcoma cells. HT-1080-NT fibrosarcoma viability, CellTiter-Glo ATP luminescence, 48 h. AID 686970. Potency, µM (titrated, usually from 46.1 µM), for inactives: at the highest dose activity, negative = less viability, actives largely listed as cytotoxic. 360,000 compounds, 1.6% hits;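 note: NT is the 2HG producing partner of a matched IDH1 knockdown line; potency is the fitted concentration of half-maximal effect; 0% = DMSO-treated cells and -100% = media-only wells without cells; nearly all actives have a fitted effect of over 55% in size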
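750 cells/well, RPMI + 5% FBS; 2 h settle, compound pin-transfer, 48 h at 37 degrees C. CellTiter-Glo 10 min RT, luminescence. Normalized to DMSO and media-only wells.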
Starred values were filed as active, the others as inactive; [ ] = another dose, or the depositor's remark. Only some compounds are listed: those with a hit (about 19% of all), similar ones and a draw of the others. Unless noted, calls come from the whole dose curve; as a rule, active = well fitted curve in the direction sought with a large enough effect; inconclusive = small, poorly fitted or top-dose-only effect, or another doubt; inactive = no such curve, though single readings can be large; an effect the other way counts as inactive or inconclusive. Unless noted, % is set by controls: 0 for no effect and ±100 for the full control effect.

How did CCCc1nn2c(=O)cc(COC(=O)c3ccc(NC(=O)c4cccs4)cc3)nc2s1 do in these assays?
DT40 TDP1 no CPT: 21µM*; DT40 TDP1 CPT: inconclusive

How did COc1cc(CC(=O)NC2CCCc3ccccc32)cc(OC)c1OC (configuration not stated) do in these assays?
IL1B secr inh: 23; HT1080 IDH1KD tx: 5%; DT40 TDP1 no CPT: inconclusive; ELG1 repair inh: -7%; DT40 TDP1 CPT: inconclusive; HT1080NT lethal: 1%

Results for Cc1ccc(Nc2ccc(C(=O)N3CCCC3)cn2)c(C)c1 ?
IL1B secr inh: 15; HT1080 IDH1KD tx: 9%; DT40 TDP1 no CPT: 26µM*; ELG1 repair inh: -23%; DT40 TDP1 CPT: inconclusive; HT1080NT lethal: 15%

Results for Cc1c(C(=O)NCc2ccccc2Cl)cccc1-n1cnc2cccnc21 ?
DT40 TDP1 no CPT: 23µM*; DT40 TDP1 CPT: 18µM*

What do the screens show for `COc1ccc2[nH]c3c(=O)n(Cc4ccc(C(=O)N5CCC(C(N)=O)CC5)cc4)c(=S)[nH]c3c2c1`?
IL1B secr inh: -10; HT1080 IDH1KD tx: 6%; DT40 TDP1 no CPT: 29µM*; ELG1 repair inh: 8.2µM*; DT40 TDP1 CPT: inconclusive; HT1080NT lethal: 0%

What do the screens show for `CC(C)Sc1ncc(Cl)c(C(=O)N(Cc2ccc(F)cc2)C2CCS(=O)(=O)C2)n1` (configuration not stated)?
DT40 TDP1 no CPT: 23µM*; DT40 TDP1 CPT: inconclusive

Results for CC(C)Cn1c(N2CCN(CC(=O)Nc3ccc(Cl)cc3)CC2)nc2ccccc21 ?
IL1B secr inh: -85*; HT1080 IDH1KD tx: -23%; DT40 TDP1 no CPT: 21µM*; ELG1 repair inh: 13%; DT40 TDP1 CPT: inconclusive; HT1080NT lethal: -7%

What do the screens show for `CC1(C(=O)NS(=O)(=O)Cc2ccccc2)CCN1C(=O)Cc1ccc(-c2ccccc2)cc1` (configuration not stated)?
IL1B secr inh: 38; HT1080 IDH1KD tx: 1%; DT40 TDP1 no CPT: -10%; DT40 TDP1 CPT: 17%; HT1080NT lethal: 1%

How did C=CCn1c(=O)c2c(nc(-n3nc(C)cc3C)n2C)n(C)c1=O do in these assays?
IL1B secr inh: -2; HT1080 IDH1KD tx: -7%; DT40 TDP1 no CPT: 6%; ELG1 repair inh: -4%; DT40 TDP1 CPT: -19%; HT1080NT lethal: 1%

How did CC1CCN(C2=C(NS(=O)(=O)c3ccc(Cl)cc3)C(=O)c3ccccc3C2=O)CC1 do in these assays?
IL1B secr inh: -3; HT1080 IDH1KD tx: 12%; DT40 TDP1 no CPT: -10%; ELG1 repair inh: inconclusive; DT40 TDP1 CPT: -22%; HT1080NT lethal: 3%

Results for COc1ccc(C(=O)Nc2cc(NC(=O)c3ccco3)ccc2OC)cc1Cl ?
DT40 TDP1 no CPT: -4%; DT40 TDP1 CPT: -3%

What do the screens show for `COc1ccc(C(=O)/C(C#N)=N/Nc2cccc([N+](=O)[O-])c2)cc1`?
IL1B secr inh: -13; HT1080 IDH1KD tx: 23µM*; DT40 TDP1 no CPT: 4.1µM*; ELG1 repair inh: inconclusive; DT40 TDP1 CPT: 5.8µM*; HT1080NT lethal: inconclusive

Results for COc1ccc(S(=O)(=O)N(CCc2ccccc2)CC(=O)NCc2ccc(C)cc2)cc1 ?
DT40 TDP1 no CPT: 21µM*; DT40 TDP1 CPT: inconclusive

What do the screens show for `CS(=O)(=O)N1CCc2cc(C(=O)Nc3ccc(COCC(F)(F)F)cc3)ccc21`?
IL1B secr inh: 2; HT1080 IDH1KD tx: -4%; DT40 TDP1 no CPT: inconclusive; ELG1 repair inh: inconclusive; DT40 TDP1 CPT: 18µM*; HT1080NT lethal: -24%

How did COc1ccc(-c2cc(N3CCN(CCO)CC3)n3nccc3n2)cc1 do in these assays?
IL1B secr inh: -23; HT1080 IDH1KD tx: 5%; DT40 TDP1 no CPT: -12%; DT40 TDP1 CPT: -6%; HT1080NT lethal: 19%

What do the screens show for `C=CCn1c(O)c(N=Nc2ccccc2C)c2ccccc21`?
IL1B secr inh: 6; HT1080 IDH1KD tx: -11%; DT40 TDP1 no CPT: inconclusive; ELG1 repair inh: -13%; DT40 TDP1 CPT: 18µM*; HT1080NT lethal: -8%

How did CC1CCCCC1NC(=O)CN(C)S(=O)(=O)c1ccc2c(c1)CCC(=O)N2 (configuration not stated) do in these assays?
IL1B secr inh: 37; HT1080 IDH1KD tx: 12%; DT40 TDP1 no CPT: 11%; ELG1 repair inh: 11%; DT40 TDP1 CPT: 6%; HT1080NT lethal: 4%

Results for CCCCCC(=O)N1C[C@H](O)[C@@H](n2cc(COC(=O)c3ccccc3)nn2)C[C@@H]1c1ccc(Cl)cc1 ?
IL1B secr inh: -6; HT1080 IDH1KD tx: 1%; DT40 TDP1 no CPT: 26µM*; DT40 TDP1 CPT: inconclusive; HT1080NT lethal: -1%

Results for CCOc1ccccc1CNC(=O)C1CCN(C2=NS(=O)(=O)C(c3ccc(C)c(C)c3)=C2C)CC1 ?
DT40 TDP1 no CPT: -16%; DT40 TDP1 CPT: 3%

Results for COc1ccccc1N1CCN(CCCOc2ccc(F)cc2)CC1 ?
IL1B secr inh: 20; HT1080 IDH1KD tx: -19%; DT40 TDP1 no CPT: inconclusive; ELG1 repair inh: -3%; DT40 TDP1 CPT: inconclusive; HT1080NT lethal: -20%

How did Cc1ccc(C)c(Cn2c(=O)n(Cc3ccccc3)c(=O)c3c2c2cc(C)ccc2n3C)c1 do in these assays?
DT40 TDP1 no CPT: -17%; DT40 TDP1 CPT: -9%

How did O=C(Cc1cccc(C(F)(F)F)c1)OCN1C(=O)c2ccccc2C1=O do in these assays?
IL1B secr inh: 11; HT1080 IDH1KD tx: 8%; DT40 TDP1 no CPT: -3%; ELG1 repair inh: 3%; DT40 TDP1 CPT: -11%; HT1080NT lethal: 17%

What do the screens show for `CC/C(=N\NC(=O)C1CCCC1)c1cccc(Br)c1`?
IL1B secr inh: 38; HT1080 IDH1KD tx: -14%; DT40 TDP1 no CPT: 16%; ELG1 repair inh: 2%; DT40 TDP1 CPT: -8%; HT1080NT lethal: 0%

How did COc1ccc(/C(C)=N/OCC(=O)N=Nc2c(O)[nH]c3ccc(Br)cc23)cc1 do in these assays?
IL1B secr inh: 0; HT1080 IDH1KD tx: inconclusive; DT40 TDP1 no CPT: 18µM*; ELG1 repair inh: inconclusive; DT40 TDP1 CPT: inconclusive; HT1080NT lethal: 22%

How did CC(=O)NCCNc1ncnc2ccc(-c3ccc(C(=O)N(C)C)cc3)cc12 do in these assays?
DT40 TDP1 no CPT: -5%; DT40 TDP1 CPT: 5%
